{"source": "PubChem BioAssay (Tox21)", "note": "Records with an inconclusive call do not appear. Where a call stands in place of a potency, no number is given. Active and inactive are the calls of the source. The call rests on the fitted dose curve."}
{"target": "Progesterone receptor (Homo sapiens) (UniProt P06401)", "sequence (P06401 whole entry, looked up)": "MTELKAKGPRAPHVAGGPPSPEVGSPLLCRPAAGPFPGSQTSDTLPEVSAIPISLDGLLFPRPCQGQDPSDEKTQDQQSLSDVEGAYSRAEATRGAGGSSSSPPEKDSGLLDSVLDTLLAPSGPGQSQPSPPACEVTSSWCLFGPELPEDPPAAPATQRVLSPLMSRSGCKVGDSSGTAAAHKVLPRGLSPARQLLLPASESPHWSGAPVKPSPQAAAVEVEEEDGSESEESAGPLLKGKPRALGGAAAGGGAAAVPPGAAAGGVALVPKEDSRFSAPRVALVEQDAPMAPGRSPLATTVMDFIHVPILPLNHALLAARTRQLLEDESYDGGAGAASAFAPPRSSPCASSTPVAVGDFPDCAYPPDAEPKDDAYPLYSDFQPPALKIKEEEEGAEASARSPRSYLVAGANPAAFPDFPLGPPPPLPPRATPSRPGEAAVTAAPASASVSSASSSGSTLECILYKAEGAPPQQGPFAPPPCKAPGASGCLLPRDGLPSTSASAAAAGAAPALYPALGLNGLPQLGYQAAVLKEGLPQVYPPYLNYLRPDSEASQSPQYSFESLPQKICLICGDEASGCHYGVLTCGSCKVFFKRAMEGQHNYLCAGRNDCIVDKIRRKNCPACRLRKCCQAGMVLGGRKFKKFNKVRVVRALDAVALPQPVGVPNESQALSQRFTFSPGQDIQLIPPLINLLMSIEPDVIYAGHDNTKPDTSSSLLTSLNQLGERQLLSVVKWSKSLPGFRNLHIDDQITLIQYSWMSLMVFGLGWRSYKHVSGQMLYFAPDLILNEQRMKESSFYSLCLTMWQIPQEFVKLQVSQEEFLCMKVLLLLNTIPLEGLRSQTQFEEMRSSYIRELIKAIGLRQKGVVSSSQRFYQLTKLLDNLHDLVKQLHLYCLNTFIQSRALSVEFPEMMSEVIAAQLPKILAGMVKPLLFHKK", "assay": "qHTS assay to identify small molecule agonists of the progesterone receptor (PR) signaling pathway (AID 1346784); further: nearly all actives have a fitted effect of over 30% in size", "settings": "PR-UAS-bla HEK293T, beta-lactamase FRET ratio, 16 h; series mostly up to 92.4 µM", "description": "U.S. Tox21 Program National Center for Advancing Translational Sciences [NCATS] NIH Chemical Genomics Center [NCGC] U.S. Environmental Protection Agency [EPA] National Institutes of Environmental Health Sciences [NIEHS] National Toxicology Program [NTP] U.S. Food and Drug Administration [FDA] […] Endocrine disrupting chemicals (EDCs) and their interactions with steroid hormone receptors like PR causes disruption of normal endocrine function. To identify the compounds that activate PR signaling, a PR-UAS-bla GripTite cell line i.e. PR-UAS-bla HEK 293T (Invitrogen, Carlsbad, CA, USA) containing a beta-lactamase reporter gene under the control of an Upstream Activator Sequence (UAS) was used to screen Tox21 10K compound library.\nTox21 Assay Protocol Summary: PR-UAS-bla HEK 293T cells were dispensed at 3,000 cells/5 uL of assay medium containing 2% charcoal stripped FBS per well into black wall/clear-bottom 1536-well plates using a Multidrop Combi (ThermoFisher Scientific, Waltham, MA) dispenser. After the assay plates were incubated at a 37C and 5% CO2 for 6hr, 23 nL of compounds dissolved in DMSO, positive controls or DMSO only was transferred to the assay plate by a Pintool station (Kalypsys, San Diego, CA). The plates were incubated at 37C and 5% CO2 for 16hr. Then 1 uL of LiveBLAzer B/G FRET substrate was added using a BioRAPTR FRD (Flying Reagent Dispenser, Aurora Discovery, San Diego, CA). After the plates were incubated at room temperature for 2 hours, fluorescence intensity was measured by an Envision plate reader (PerkinElmer, Shelton, CT)."}
{"compound": "O=[N+]([O-])c1ccccc1CCl", "Potency": "inactive"}
{"compound": "CC(O)(CS(=O)(=O)c1ccc(F)cc1)C(=O)Nc1ccc(C#N)c(C(F)(F)F)c1", "note": "(stereo not given)", "Potency": "inactive"}
{"compound": "ClP(Cl)(Cl)(Cl)Cl", "Potency": "inactive"}
{"compound": "C[C@@H]1CC[C@H]2[C@@H](C)C(=O)O[C@@H]3O[C@@]4(C)CC[C@@H]1[C@]32OO4", "Potency": "inactive"}
{"compound": "CN1C[C@H](CNC(=O)OCc2ccccc2)C[C@@H]2c3cccc4c3c(cn4C)C[C@H]21", "Potency": "inactive"}
{"compound": "C=C(C#N)CCC#N", "Potency": "inactive"}
{"compound": "OCCCBr", "Potency": "inactive"}
{"compound": "C=CC(=O)OCCCCO", "Potency": "inactive"}
{"compound": "CCCCCCCCCCOC(=O)c1ccccc1C(=O)OCCCCCCCCCC", "Potency": "inactive"}
{"compound": "CC(C)N(CCC(C(N)=O)(c1ccccc1)c1ccccn1)C(C)C", "note": "(stereo not given)", "Potency": "inactive"}
{"compound": "CC(=O)C(C)(C)C", "Potency": "inactive"}
{"compound": "CCCCOC(=O)c1ccccc1C(=O)OCc1ccccc1", "Potency": "inactive"}
{"compound": "O=C(CBr)OCc1ccccc1", "Potency": "inactive"}
{"compound": "CC(C)(OO)c1ccccc1", "Potency": "inactive"}
{"compound": "O=S(=O)(Cl)c1ccccc1", "Potency": "inactive"}
{"compound": "N#CCC#N", "Potency": "inactive"}
{"compound": "CC1(C)[C@H](C=C(Cl)Cl)[C@@H]1C(=O)O[C@@H](C#N)c1cccc(Oc2ccccc2)c1", "Potency": "inactive"}
{"compound": "O=C(N[C@H](c1ccccc1)[C@@H]1CN2CCC1CC2)c1c(Cl)ccc(C(F)(F)F)c1Cl", "Potency": "inactive"}
{"compound": "O=C1CN=C(c2ccccc2)c2cc(Cl)ccc2N1CC1CC1", "Potency": "inactive"}
{"compound": "C/C=C/C=O", "Potency": "inactive"}
{"compound": "Cc1c(F)c(F)c(COC(=O)C2C(/C=C(\\Cl)C(F)(F)F)C2(C)C)c(F)c1F", "note": "(stereo not given)", "Potency": "inactive"}
{"compound": "O=S1(=O)OC(c2cc(Br)c(O)c(Br)c2)(c2cc(Br)c(O)c(Br)c2)c2ccccc21", "Potency": "inactive"}
{"compound": "Cn1cc[n+](C)c1", "note": "(tested in a mixture with another compound)", "Potency": "inactive"}
{"compound": "CC(C)N(C(=O)COc1nnc(C(F)(F)F)s1)c1ccc(F)cc1", "Potency": "inactive"}
{"compound": "Nc1nc(=S)[nH][nH]1", "Potency": "inactive"}
{"compound": "CC(Cl)Cl", "Potency": "inactive"}
{"compound": "O=S(=O)(O)C(F)(F)C(F)(F)C(F)(F)C(F)(F)F", "Potency": "inactive"}
{"compound": "CS/C(C)=N/OC(=O)N(C)SN(C)C(=O)O/N=C(\\C)SC", "Potency": "inactive"}
{"compound": "COC(N)=O", "Potency": "inactive"}
{"compound": "CCOS(C)(=O)=O", "Potency": "inactive"}
{"compound": "CCc1ccc(C(=O)NN(C(=O)c2cc(C)cc(C)c2)C(C)(C)C)cc1", "Potency": "inactive"}
{"compound": "CCOP(=S)(OCC)SCn1nnc2ccccc2c1=O", "Potency": "inactive"}
{"compound": "CN(C)c1ccc(N(C)C)cc1", "Potency": "inactive"}
{"compound": "Nc1ccc([N+](=O)[O-])cc1[N+](=O)[O-]", "Potency": "inactive"}
{"compound": "Cc1ccccc1C(=O)Nc1cccc(OC(C)C)c1", "Potency": "inactive"}
{"compound": "CCOC(=O)[C@]1(c2ccccc2)Oc2ccccc2[C@@H]1N", "Potency": "inactive"}
{"compound": "COC(=O)C(Cl)C(=O)OC", "Potency": "inactive"}
{"compound": "NC(=O)CI", "Potency": "inactive"}
{"compound": "CC1C(=O)C[C@]2(C(C)C)C[C@H]12", "note": "(stereo not given in full)", "Potency": "inactive"}
{"compound": "N#Cc1ccc(Cl)cc1", "Potency": "inactive"}
